Laboratory results published in the supplement of paper PMC10849652.
About 8,800 targets were measured; listed, in parts, are those with a hit and a random draw of the rest. About 0.5% of all pairs of compound and target were hits.

Columns and labels:
Experiment in all cases: log2 fold change, soluble protein after heating vs DMSO (PISA); higher = thermal stabilisation; K562 lysate, 10 uM; active = over 0.2 and 3.5 SD of the protein, either way, in both replicates (recomputed)
[1] = compound: NCC(=O)Nc1ccc(-n2nc(C(F)(F)F)cc2-c2ccc3c(ccc4ccccc43)c2)cc1
Method in brief: (§1)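 To prepare the extract, K562 pellets were dounce-homogenised in PBS pH 7.4 with 1 mM MgCl2, giving crude material at 1 mg/mL protein. This was treated with 10 μM compound for 30 min, then heated in aliquots for 3 min over 48°C-58°C before pooling and addition of NP-40 to 0.5% at 4°C. Centrifugation at 21,000xg for 90 min left soluble protein in the supernatant, which TMTpro 16plex LC-MS/MS quantified with equalised channel sums. Results are log-two fold changes in thermal stability compared with solvent controls, from duplicates.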

[2] = compound: O=C(CCCCCCC(=O)Nc1ccccc1)NO [vorinostat]
Method in brief: as §1

[3] = compound: O=C(O)c1ccc2c(c1)nc(Nc1cccc(Cl)c1)c1ccncc12 [silmitasertib]
Method in brief: as §1

[4] = compound: O=C1NC(=O)C(c2cnc3ccccn23)=C1c1cn2c3c(cc(F)cc13)CN(C(=O)N1CCCCC1)CC2
Method in brief: as §1

[5] = compound: c1cn2cc(-c3ccc4cn[nH]c4c3)nc(Nc3ccc(N4CCOCC4)cc3)c2n1 [entospletinib]
Method in brief: as §1

Measured: log2 fold change

REL isoform 2 (UniProt Q04864)
active: [2] -0.351
inactive: [1] -0.052 | [3] 0.07 | [4] -0.004 | [5] 0.019

SBF1 isoform 4 (UniProt O95248)
inactive: [1] 0.013 | [3] -0.046 | [4] 0.056 | [5] 0.005
active: [2] -0.377

RPLP0P6 (UniProt Q8NHW5)
inactive: [1] 0.009 | [2] 0.123 | [3] 0.004 | [4] -0.003 | [5] 0.017

RBM4 (UniProt Q9BWF3)
Sequence of UniProt Q9BWF3 (Q9BWF3 whole entry, looked up): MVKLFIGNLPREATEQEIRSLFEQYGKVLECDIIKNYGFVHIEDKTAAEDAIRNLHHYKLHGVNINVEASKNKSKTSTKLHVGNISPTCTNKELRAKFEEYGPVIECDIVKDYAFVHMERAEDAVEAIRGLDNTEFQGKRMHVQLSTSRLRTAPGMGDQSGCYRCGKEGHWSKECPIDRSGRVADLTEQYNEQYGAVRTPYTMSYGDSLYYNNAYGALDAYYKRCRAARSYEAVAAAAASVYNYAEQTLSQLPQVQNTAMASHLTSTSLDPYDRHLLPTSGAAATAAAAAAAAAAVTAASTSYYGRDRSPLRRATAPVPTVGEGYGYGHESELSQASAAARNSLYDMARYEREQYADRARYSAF
inactive: [1] -0.04 | [2] -0.172 | [3] 0.035 | [4] -0.097 | [5] 0.001

RECQL4 (UniProt O94761)
inactive: [1] -0.003 | [2] -0.044 | [3] 0.019 | [4] 0.022 | [5] -0.023

RABGGTB (UniProt P53611)
inactive: [1] -0.058 | [3] 0.006 | [4] -0.005 | [5] -0.044
active: [2] -0.286

RNASEH2B (UniProt Q5TBB1)
inactive: [1] -0.016 | [3] 0.054 | [4] -0.064 | [5] 0.011
active: [2] -0.377

RHAG (UniProt Q02094)
inactive: [1] 0.031 | [2] -0.026 | [3] 0.153 | [4] 0.015 | [5] -0.03

RALGAPB (UniProt Q86X10)
active: [2] -0.299
inactive: [1] 0.004 | [3] 0.017 | [4] -0.017 | [5] -0.029

SAR1B (UniProt Q9Y6B6)
inactive: [1] -0.083 | [2] 0.155 | [3] -0.103 | [4] -0.044 | [5] -0.053

S100A6 (UniProt P06703)
inactive: [1] 0.064 | [2] 0.136 | [3] -0.036 | [4] -0.071 | [5] -0.005

RIPK1 (UniProt Q13546)
inactive: [1] -0.021 | [3] -0.037 | [4] -0.013 | [5] 0.011
active: [2] -0.292

RPL37A (UniProt P61513)
inactive: [1] 0.028 | [2] 0.08 | [3] -0.021 | [4] 0.093 | [5] -0.005

RBM22 (UniProt Q9NW64)
active: [2] -0.23
inactive: [1] 0.024 | [3] 0 | [4] -0.053 | [5] -0.023

RANBP2 (UniProt P49792)
inactive: [1] -0.01 | [3] -0.004 | [4] 0.001 | [5] -0.006
active: [2] -0.343

RBM5 (UniProt P52756)
active: [2] -0.427
inactive: [1] 0.036 | [3] 0.072 | [4] -0.056 | [5] 0.023

RNF40 (UniProt O75150)
inactive: [1] 0.015 | [3] 0.032 | [4] -0.007 | [5] -0.022
active: [2] -0.237

RASA2 (UniProt Q15283)
active: [2] -0.275
inactive: [1] -0.007 | [3] 0.021 | [4] -0.006 | [5] 0.023

RPL8 (UniProt P62917)
inactive: [1] -0.041 | [2] 0.12 | [3] 0 | [4] 0.089 | [5] -0.006

SCO1 (UniProt O75880)
Sequence of UniProt O75880 (O75880 whole entry, looked up): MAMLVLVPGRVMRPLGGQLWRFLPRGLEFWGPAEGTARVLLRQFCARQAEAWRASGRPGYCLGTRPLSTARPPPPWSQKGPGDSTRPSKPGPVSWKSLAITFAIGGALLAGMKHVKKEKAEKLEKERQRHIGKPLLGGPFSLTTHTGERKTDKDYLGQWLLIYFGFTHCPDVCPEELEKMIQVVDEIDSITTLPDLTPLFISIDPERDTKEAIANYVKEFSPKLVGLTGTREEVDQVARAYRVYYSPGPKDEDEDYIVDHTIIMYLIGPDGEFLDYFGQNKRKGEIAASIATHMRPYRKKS
inactive: [1] 0.022 | [2] 0.149 | [3] -0.067 | [4] -0.052 | [5] 0

RBM42 (UniProt Q9BTD8)
inactive: [1] 0.19 | [2] -0.04 | [3] -0.031 | [4] 0.018 | [5] -0.058

SATB2 (UniProt Q9UPW6)
inactive: [1] 0 | [3] 0.051 | [4] -0.024 | [5] 0.036
active: [2] -0.347

SAMHD1 (UniProt Q9Y3Z3)
inactive: [1] -0.012 | [3] -0.002 | [4] 0.032 | [5] 0.031
active: [2] -0.352

RPS6KB1 (UniProt P23443)
active: [2] -0.319
inactive: [1] -0.049 | [3] 0.132 | [4] -0.017 | [5] -0.005

SEC24D isoform 2 (UniProt O94855)
inactive: [1] -0.017 | [3] 0.037 | [4] -0.013 | [5] -0.003
active: [2] -0.251

RAF1 isoform 2 (UniProt P04049)
Sequence of UniProt P04049 (P04049 whole entry, looked up): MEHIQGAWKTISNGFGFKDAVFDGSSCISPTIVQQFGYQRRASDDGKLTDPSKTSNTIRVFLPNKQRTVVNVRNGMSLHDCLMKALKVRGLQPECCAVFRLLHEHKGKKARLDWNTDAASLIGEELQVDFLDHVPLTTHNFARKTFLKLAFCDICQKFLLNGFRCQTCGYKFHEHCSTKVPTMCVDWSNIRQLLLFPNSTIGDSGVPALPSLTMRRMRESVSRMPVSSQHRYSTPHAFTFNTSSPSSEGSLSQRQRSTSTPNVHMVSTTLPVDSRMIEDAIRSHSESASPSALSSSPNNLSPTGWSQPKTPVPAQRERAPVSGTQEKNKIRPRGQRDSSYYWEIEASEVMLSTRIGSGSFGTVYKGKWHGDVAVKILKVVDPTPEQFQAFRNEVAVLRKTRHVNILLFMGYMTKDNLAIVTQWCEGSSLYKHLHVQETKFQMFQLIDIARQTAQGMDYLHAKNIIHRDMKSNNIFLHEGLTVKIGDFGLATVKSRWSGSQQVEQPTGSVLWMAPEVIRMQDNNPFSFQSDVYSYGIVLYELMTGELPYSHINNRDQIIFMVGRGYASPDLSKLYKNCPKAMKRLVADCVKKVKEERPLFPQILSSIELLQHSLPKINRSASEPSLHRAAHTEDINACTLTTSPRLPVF
inactive: [1] 0.126 | [3] 0.024 | [4] 0.068 | [5] -0.015
active: [2] -0.304

RABL3 (UniProt Q5HYI8)
Sequence of UniProt Q5HYI8 (Q5HYI8 whole entry, looked up): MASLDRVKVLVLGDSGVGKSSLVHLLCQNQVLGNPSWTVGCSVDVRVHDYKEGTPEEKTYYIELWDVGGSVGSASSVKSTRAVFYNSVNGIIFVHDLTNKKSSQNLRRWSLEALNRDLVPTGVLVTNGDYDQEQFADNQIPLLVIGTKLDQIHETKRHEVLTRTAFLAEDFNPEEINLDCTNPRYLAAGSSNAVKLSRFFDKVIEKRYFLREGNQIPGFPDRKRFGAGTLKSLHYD
inactive: [1] 0.031 | [2] -0.126 | [3] 0.445 | [4] -0.039 | [5] 0

RPS6KA3 (UniProt P51812)
inactive: [1] -0.017 | [2] -0.384 | [3] 0.362 | [4] 0.181 | [5] -0.052

RPS26P11 (UniProt Q5JNZ5)
inactive: [1] -0.026 | [2] 0.114 | [3] 0.049 | [4] -0.113 | [5] -0.035

RAD51C (UniProt O43502)
active: [2] -0.386
inactive: [1] 0.023 | [3] -0.003 | [4] -0.015 | [5] 0.065

SESN2 (UniProt P58004)
Sequence of UniProt P58004 (P58004 whole entry, looked up): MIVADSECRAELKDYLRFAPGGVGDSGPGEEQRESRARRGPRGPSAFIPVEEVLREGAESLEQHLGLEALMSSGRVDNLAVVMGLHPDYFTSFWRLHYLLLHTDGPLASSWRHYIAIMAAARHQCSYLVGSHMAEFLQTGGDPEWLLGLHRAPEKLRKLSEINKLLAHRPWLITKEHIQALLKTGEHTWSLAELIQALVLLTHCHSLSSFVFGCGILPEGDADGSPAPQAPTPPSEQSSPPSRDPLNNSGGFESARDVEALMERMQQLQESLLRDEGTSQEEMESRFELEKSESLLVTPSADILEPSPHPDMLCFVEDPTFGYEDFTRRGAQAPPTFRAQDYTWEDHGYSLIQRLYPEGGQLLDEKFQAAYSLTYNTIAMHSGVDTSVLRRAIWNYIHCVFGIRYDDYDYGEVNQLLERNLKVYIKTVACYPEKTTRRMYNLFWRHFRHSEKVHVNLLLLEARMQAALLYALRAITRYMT
active: [2] -0.367
inactive: [1] 0.006 | [3] 0.066 | [4] 0.022 | [5] 0.073

RIOK2 (UniProt Q9BVS4)
Sequence of UniProt Q9BVS4 (Q9BVS4 whole entry, looked up): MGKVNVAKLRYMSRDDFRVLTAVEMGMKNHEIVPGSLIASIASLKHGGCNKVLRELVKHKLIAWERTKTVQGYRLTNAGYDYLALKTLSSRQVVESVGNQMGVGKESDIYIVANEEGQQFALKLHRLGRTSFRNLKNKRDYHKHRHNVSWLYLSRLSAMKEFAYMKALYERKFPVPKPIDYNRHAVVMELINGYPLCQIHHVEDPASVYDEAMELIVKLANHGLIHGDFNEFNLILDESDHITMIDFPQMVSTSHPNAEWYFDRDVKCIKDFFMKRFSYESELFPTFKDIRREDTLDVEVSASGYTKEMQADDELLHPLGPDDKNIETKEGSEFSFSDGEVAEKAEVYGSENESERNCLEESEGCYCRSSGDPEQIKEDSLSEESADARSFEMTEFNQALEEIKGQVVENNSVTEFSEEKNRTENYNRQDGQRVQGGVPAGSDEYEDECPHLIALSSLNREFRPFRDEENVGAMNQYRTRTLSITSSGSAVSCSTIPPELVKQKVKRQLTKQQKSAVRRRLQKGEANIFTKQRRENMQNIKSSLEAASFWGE
inactive: [1] -0.022 | [2] -0.098 | [3] 0.096 | [4] 0.008 | [5] 0.315

RABEPK (UniProt Q7Z6M1)
inactive: [1] 0.008 | [3] 0.032 | [4] 0.014 | [5] 0.009
active: [2] -0.441

S100A11 (UniProt P31949)
inactive: [1] -0.085 | [2] 0.106 | [3] -0.057 | [4] 0.046 | [5] -0.045

RNASEL (UniProt Q05823)
active: [2] -0.298
inactive: [1] -0.005 | [3] 0.055 | [4] -0.021 | [5] -0.023

RDX (UniProt P35241)
inactive: [1] 0.002 | [2] 0.129 | [3] -0.017 | [4] -0.008 | [5] 0.023

RASA3 (UniProt Q14644)
active: [2] -0.361
inactive: [1] -0.022 | [3] -0.08 | [4] -0.015 | [5] 0.017

SCO2 (UniProt O43819)
inactive: [1] -0.024 | [2] 0.063 | [3] -0.079 | [4] 0.017 | [5] 0.053

RALGAPA1 isoform 6 (UniProt Q6GYQ0)
Sequence of UniProt Q6GYQ0 (Q6GYQ0 whole entry, looked up): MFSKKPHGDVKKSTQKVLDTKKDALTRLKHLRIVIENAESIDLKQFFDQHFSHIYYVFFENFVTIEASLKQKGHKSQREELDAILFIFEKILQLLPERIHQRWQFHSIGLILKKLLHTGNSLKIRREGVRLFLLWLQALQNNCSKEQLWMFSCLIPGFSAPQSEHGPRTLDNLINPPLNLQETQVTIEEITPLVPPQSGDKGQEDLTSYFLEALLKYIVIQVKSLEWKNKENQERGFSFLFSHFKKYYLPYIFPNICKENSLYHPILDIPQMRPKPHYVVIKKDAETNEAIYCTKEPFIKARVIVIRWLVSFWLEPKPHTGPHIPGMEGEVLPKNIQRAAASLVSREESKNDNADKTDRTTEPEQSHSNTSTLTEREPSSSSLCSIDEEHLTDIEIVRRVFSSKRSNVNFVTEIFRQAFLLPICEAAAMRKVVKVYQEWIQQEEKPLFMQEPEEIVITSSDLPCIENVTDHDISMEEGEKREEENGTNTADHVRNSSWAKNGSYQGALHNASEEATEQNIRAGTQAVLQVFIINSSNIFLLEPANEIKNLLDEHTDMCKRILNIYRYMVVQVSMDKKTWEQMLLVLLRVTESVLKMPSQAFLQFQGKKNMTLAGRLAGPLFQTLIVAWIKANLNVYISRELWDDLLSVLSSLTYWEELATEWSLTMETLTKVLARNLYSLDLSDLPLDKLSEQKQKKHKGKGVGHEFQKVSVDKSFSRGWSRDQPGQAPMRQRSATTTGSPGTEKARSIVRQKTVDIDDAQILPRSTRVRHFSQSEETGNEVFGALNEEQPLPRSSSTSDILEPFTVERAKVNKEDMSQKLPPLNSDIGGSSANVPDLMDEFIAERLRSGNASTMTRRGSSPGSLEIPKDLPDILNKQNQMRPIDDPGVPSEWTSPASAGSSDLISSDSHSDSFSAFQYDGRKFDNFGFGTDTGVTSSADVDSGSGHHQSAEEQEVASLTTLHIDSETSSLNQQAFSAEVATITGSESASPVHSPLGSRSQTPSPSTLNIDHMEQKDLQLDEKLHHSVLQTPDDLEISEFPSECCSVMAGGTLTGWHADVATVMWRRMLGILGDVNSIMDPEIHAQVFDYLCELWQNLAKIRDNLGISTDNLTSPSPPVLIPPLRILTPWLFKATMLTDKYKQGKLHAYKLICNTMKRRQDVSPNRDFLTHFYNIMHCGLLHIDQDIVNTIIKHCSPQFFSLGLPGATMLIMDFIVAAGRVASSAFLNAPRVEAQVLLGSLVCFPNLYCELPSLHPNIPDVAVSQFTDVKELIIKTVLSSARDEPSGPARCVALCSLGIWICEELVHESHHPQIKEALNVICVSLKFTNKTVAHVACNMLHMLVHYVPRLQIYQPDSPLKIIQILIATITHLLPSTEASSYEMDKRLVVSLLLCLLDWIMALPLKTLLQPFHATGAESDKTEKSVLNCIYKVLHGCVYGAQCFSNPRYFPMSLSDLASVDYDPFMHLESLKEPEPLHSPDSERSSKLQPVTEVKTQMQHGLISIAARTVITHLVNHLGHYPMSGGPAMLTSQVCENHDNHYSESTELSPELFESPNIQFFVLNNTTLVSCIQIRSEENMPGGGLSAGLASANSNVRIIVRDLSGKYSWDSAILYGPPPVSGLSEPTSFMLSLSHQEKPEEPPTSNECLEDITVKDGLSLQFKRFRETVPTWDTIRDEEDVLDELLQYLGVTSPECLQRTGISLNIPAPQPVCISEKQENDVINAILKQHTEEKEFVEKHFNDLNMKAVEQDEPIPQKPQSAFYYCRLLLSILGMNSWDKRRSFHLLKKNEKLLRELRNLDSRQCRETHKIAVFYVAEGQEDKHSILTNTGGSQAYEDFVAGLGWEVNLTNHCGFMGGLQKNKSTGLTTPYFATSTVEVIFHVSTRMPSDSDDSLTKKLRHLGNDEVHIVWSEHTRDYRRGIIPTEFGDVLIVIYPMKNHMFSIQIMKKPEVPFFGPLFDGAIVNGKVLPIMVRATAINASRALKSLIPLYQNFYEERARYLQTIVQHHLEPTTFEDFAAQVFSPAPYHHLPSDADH
inactive: [1] 0.047 | [2] 0.034 | [3] -0.054 | [4] -0.027 | [5] -0.022

REEP6 (UniProt Q96HR9)
inactive: [1] -0.031 | [2] 0.068 | [3] -0.083 | [4] -0.028 | [5] -0.059

RAI14 isoform 2 (UniProt Q9P0K7)
active: [2] -0.254
inactive: [1] 0.005 | [3] 0.022 | [4] 0.015 | [5] -0.003

RPS6KA5 (UniProt O75582)
inactive: [1] -0.025 | [2] -0.189 | [3] 0.034 | [4] -0.303 | [5] -0.007

RBBP7 (UniProt Q16576)
inactive: [1] -0.005 | [2] -0.091 | [3] 0.033 | [4] -0.167 | [5] 0

RAP1B (UniProt F5GZG1)
inactive: [1] -0.051 | [2] -0.054 | [3] -0.004 | [4] -0.099 | [5] -0.026

RCAN1 (UniProt P53805)
inactive: [1] 0.082 | [2] -0.197 | [3] 0.02 | [4] 0.02 | [5] 0.031

RPAP1 (UniProt Q9BWH6)
active: [2] -0.232
inactive: [1] 0.006 | [3] 0 | [4] 0.015 | [5] -0.025

QRSL1 (UniProt Q9H0R6)
inactive: [1] 0.066 | [3] 0.051 | [4] 0.028 | [5] 0.019
active: [2] -0.308

RNF113A (UniProt O15541)
Sequence of UniProt O15541 (O15541 whole entry, looked up): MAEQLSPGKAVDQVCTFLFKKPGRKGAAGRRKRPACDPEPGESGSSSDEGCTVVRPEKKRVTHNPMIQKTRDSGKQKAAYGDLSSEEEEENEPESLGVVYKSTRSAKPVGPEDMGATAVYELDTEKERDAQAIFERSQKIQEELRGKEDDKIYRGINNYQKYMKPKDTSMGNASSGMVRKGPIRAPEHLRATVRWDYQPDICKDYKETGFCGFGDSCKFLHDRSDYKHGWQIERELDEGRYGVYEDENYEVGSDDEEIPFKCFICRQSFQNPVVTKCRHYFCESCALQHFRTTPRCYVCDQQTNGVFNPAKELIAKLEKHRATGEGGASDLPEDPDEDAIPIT
inactive: [1] 0.009 | [2] -0.02 | [3] -0.03 | [4] -0.004 | [5] 0.02

RFWD3 (UniProt Q6PCD5)
inactive: [1] 0.089 | [3] 0.061 | [4] -0.027 | [5] 0.043
active: [2] -0.444

RPS4X (UniProt P62701)
inactive: [1] 0.008 | [2] 0.106 | [3] 0.028 | [4] 0.015 | [5] 0.016

RELN (UniProt P78509)
inactive: [1] 0.016 | [2] 0.088 | [3] -0.049 | [4] 0.006 | [5] -0.037

QTRT2 isoform 4 (UniProt Q9H974)
inactive: [1] 0.004 | [2] 0.079 | [3] -0.011 | [4] -0.007 | [5] 0.022

RAC2 (UniProt P15153)
inactive: [1] -0.073 | [3] 0.024 | [4] 0.102 | [5] 0.024
active: [2] -0.25
